Each structure is given as a SMILES string. Inconclusive results are not listed. Calls of active or inactive are those of the source. The call rests on the fitted dose curve; in most records, active means well fitted inhibition curve with a large enough effect; inconclusive means small, poorly fitted or top-dose-only effect; inactive means no such curve, though single readings can be large or run the other way.
Potency means the concentration at half of the fitted maximal effect.

This assay can be described thus: InCell qHTS Assay for Inhibitors of the mTORC1 Signaling Pathway in MEF (Tsc2-/-, p53-/-) Cells: Hit Validation. Further: nearly all actives have a fitted effect of over 75% in size. The note with it: phospho-rpS6 immunofluorescence, 24 h; activity change, negative = inhibition: at 38.3 µM (top of the series). From the text: The mammalian target of rapamycin (mTOR) is an intracellular serine/threonine kinase Aberrant regulation of mTOR signaling plays a causative role in a number of human diseases, including cancer, benign tumors such as lymphangioleiomyomatosis (LAM) and Tuberous Sclerosis Complex (TSC), and metabolic diseases such as diabetes and obesity. This project aims to identify inhibitors of ribosomal protein S6 (rpS6) phosphorylation. The phosphorylation of rpS6 is a key event downstream of mTOR activation. The assay uses a phospho-specific antibody of phospho-rpS6 to detect inhibitors of mTOR activation. Mutations in the Tsc1 and Tsc2 genes are the underlying genetic lesions responsible for TSC, causing constitutive activation of the mTORC1 pathway and leading to profound effects on cell metabolism. Aberrant metabolism in cancer has recently received significant attention as a target to develop therapeutic agents in the treatment of cancer.1 As Tsc2-/- cells have lost the ability to respond to energy and growth factor deprivation, these cells are unable to properly down regulate cellular biosynthetic processes in response to metabolic stress, and are thus extremely sensitive to glucose deprivation-induced death.2 A central goal of this project is to explore the unique cell survival and metabolic properties of cells with Tsc1 or Tsc2 by screening for compounds that selectively target the Tsc2-/- MEFs by screening both Tsc2-/- and WT MEF cell lines. We hope to better understand these aspects of TSC physiology in order to exploit them for therapeutic benefit. NIH Molecular Libraries Probe Production Centers Network [MLPCN] NIH Chemical Genomics Center [NCGC] MLPCN Grant: NS059428 Assay Submitter (PI): Blenis, John; Harvard University
For quantitative high throughput analysis of mTORC1 signaling, we developed a cell-based assay for immuno-fluorescence based detection of rpS6 phosphorylation on the Acumen Explorer that will be used a platform for the primary small molecule screen. Mouse embryonic fibroblasts (MEFs) are cultured in 1536-well plates using DMEM + 10% FBS. Twenty-four hrs after plating, test compounds (solubilized in DMSO) are delivered and incubated with the cells for 24 hrs at 37 degree Celsius. Following the incubation, media with compound is aspirated and the cells are fixed in 4% paraformaldehyde (PFA) containing PBS + 0.2% TX-100. Next, PFA is aspirated, cells are washed two times with PBS plus 0.2% TX-100 and the cells are blocked for 1 hr at room temperature (blocking buffer: LiCOR Blocking Buffer plus 0.2% TX-100). This is followed by aspiration and staining with Alexa-488 conjugated-phospho-rpS6 Ser235/236 antibody for 2 hours at room temperature (Cell Signaling Technology # 4803, 1:50 dilution in blocking buffer). Cells are washed two times with PBS plus 0.2% TX-100, and stained with 10 uM propidium iodide (PI) for 20-25 minutes for cell number measurement (1:500 dilution of Hoescht staining is also added for IN Cell imaging). The plates are scanned on the Acumen Explorer laser scanning instrument (TTP Labtech) using the 488nm laser for simultaneous excitation of the Alexa-488 and PI. The fluorescence emission from the Alexa-488 conjugated rpS6 phospho-235/236 antibody staining is selected using a […] band pass filter. Fluorescence emission from the PI stain is selected using a 575-640 nm band pass filter. The normalized phospho-S6 staining is calculated as the ratio of the integrated Alexa 488 intensity divided by the integrated PI intensity for the single concentration rapamycin control (7.5 nM) and DMSO columns. […] Inhibition of the pathway is defined based on the normalized phospho-S6 intensity in rapamycin treated cells. […]
A general note: In qHTS, concentration-response curves come from the screen itself.
As to `CCOc1ccc(S(=O)(=O)NCCc2sc(-c3ccc(C)cc3)nc2C)cc1`, the activity change, negative = inhibition was -100%.

For the compound `CC(C)(C)C1CCc2c(sc(NC(=O)C3c4ccccc4Oc4ccccc43)c2C(N)=O)C1` (stereo not given), the activity change, negative = inhibition was -100%.

Turning to `FC(F)(F)c1cccc(Nc2c3c(nc4ccc(Cl)cc24)CCC3)c1`, the activity change, negative = inhibition was -100%.

`CCc1ccc(OCC(=O)Nc2ccc3oc(-c4ccc(OC)cc4)nc3c2)cc1`: the activity change, negative = inhibition is -100%.

`Cc1ccc(NC(=O)CSc2nc(=O)cc(N)n2CCc2ccccc2)cc1`: the activity change, negative = inhibition is -100%.

Take `CCOC(=O)N1CCN(Cc2nc3cc(NC(=O)c4cccc(C)c4)ccc3n2C(C)C)CC1`: the activity change, negative = inhibition was -100%.

`CCOC(=O)c1ccc(N2C(=O)c3n[nH]c(-c4cccs4)c3C2c2cccc(F)c2)cc1` (stereo not given): the activity change, negative = inhibition was -100%.

Turning to `COc1ccccc1NC(=O)C1=C(C)Nc2nc(SCc3ccccc3)nn2C1c1cccs1` (stereo not given), the activity change, negative = inhibition is -100%.

Consider `CCC(=O)C1=C(c2ccc(F)cc2)N(C(=O)CC)n2cnnc2S1`, for which the activity change, negative = inhibition is -21.8%.

`CCOC(=O)c1c(NC(=O)c2ccc(S(=O)(=O)N(C)C)cc2)sc2c1CCN(C)C2`: the activity change, negative = inhibition was -26.7%.

On to `CCc1ccc(NC(=O)CSc2nccn2C2CCCC2)cc1`, for which the activity change, negative = inhibition is -100%.

`CCOc1ccc(/C=C/c2nc(C#N)c(NCc3ccccc3)o2)cc1`: the activity change, negative = inhibition is -100%.

Turning to `CC(=O)Nc1ccc(NC(=O)c2nc(S(=O)(=O)Cc3ccc(F)cc3)ncc2Cl)cc1`, the Potency was 3.29 µM (active).

`O=C(NCc1ccc(F)cc1)c1ccc2c(Cl)c3c(nc2c1)CCCC3`: the activity change, negative = inhibition is -100%.

As to `CCOc1ccccc1NC(=O)CSc1cc(=O)n(CC)c2ccccc12`, the activity change, negative = inhibition was -100%.

Take `Cn1nnnc1SCCCNCc1cc(Cl)ccc1OCc1ccc(F)cc1`: the activity change, negative = inhibition was -100%.

On to `COc1ccccc1N1CCN(C(=O)c2cnc(N3CCCCC3)c3ccccc23)CC1`, for which the activity change, negative = inhibition is -100%.

As to `CN(C)c1ccc(-c2nc3ccccn3c2Nc2ccc3c(c2)OCCO3)cc1`, the activity change, negative = inhibition is -100%.

In the case of `CCOc1ccc(C(=O)NCCc2sc(-c3ccc(C)cc3)nc2C)cc1`, the activity change, negative = inhibition was -100%.

As for `CCOc1ccccc1NS(=O)(=O)c1ccc(-c2cnc(C3CC3)o2)cc1`, the activity change, negative = inhibition was -100%.

Take `COc1ccc(Cl)cc1NC(=O)CCCS(=O)(=O)c1nc(-c2ccc(OC)c(OC)c2)cc(C(F)(F)F)n1`: the Potency was 14.7 µM (active).

For `CCOc1ccc(N(C(C)C(=O)Nc2cc(Cl)ccc2OC)S(C)(=O)=O)cc1` (stereo not given), the activity change, negative = inhibition was -100%.

With `CCC(C)S(=O)(=O)c1oc(-c2ccc(F)cc2)nc1S(=O)(=O)c1ccc(F)cc1` (stereo not given), the Potency is 1.47 µM (active).

Take `CCOC(=O)c1c(C)[nH]c(CCC(=O)Nc2cc(C)ccc2OC)c1C`: the activity change, negative = inhibition is -100%.

On to `Cc1ccc(-c2nn(C)c(=O)c3ccccc23)cc1S(=O)(=O)NCCCN(C)C`, for which the activity change, negative = inhibition was -100%.

With `O=C(Nc1ccc(Cl)cc1)c1cc(S(=O)(=O)N2CCCc3ccccc32)ccc1F`, the activity change, negative = inhibition was -100%.

As for `CC1CCCN(CCCNC(=O)c2ccc3c(c2)N(Cc2ccc(Cl)cc2)C(=O)c2ccccc2S3(=O)=O)C1` (stereo not given), the activity change, negative = inhibition is -100%.

`CC1=Nc2cc(C(=O)NCCc3ccc(Cl)cc3)ccc2Sc2ccc(C)cc21`: the activity change, negative = inhibition is -100%.

For `COc1ccccc1CNC(=O)CCCn1c(=O)c2cccn2c2ccccc21`, the activity change, negative = inhibition was -100%.

For the compound `CCC(C)Sc1oc(-c2ccco2)nc1S(=O)(=O)c1ccc(C)cc1` (stereo not given), the activity change, negative = inhibition is -100%.

`Oc1ccc(NCc2ccccc2OCc2ccc(Cl)cc2)cc1`: the activity change, negative = inhibition was -100%.

Turning to `C#CCN1C(=O)C(O)(CC(=O)c2ccc(OC)c(OC)c2)c2cc(Br)ccc21` (stereo not given), the activity change, negative = inhibition was -100%.

Consider `COc1ccc(C(=O)c2sc(Nc3ccccc3)nc2N)cc1`, for which the activity change, negative = inhibition was -100%.

On to `CCN(CC)c1ccc(NC(=O)CCS(=O)(=O)c2cccc3nsnc23)c(C)c1`, for which the activity change, negative = inhibition is -100%.

As for `O=C(Cn1c(=O)n(Cc2ccc3c(c2)OCO3)c(=O)c2ccc(C(=O)NC3CCCCC3)cc21)Nc1ccccc1F`, the Potency is 5.21 µM (active).

Turning to `COc1ccc(CCCc2nnc(SCC(=O)Nc3ccc(OC)cc3)o2)cc1`, the activity change, negative = inhibition is -100%.

Turning to `CCOc1cc(CNc2ccc(O)cc2)cc(Cl)c1OCc1ccccc1`, the activity change, negative = inhibition was -100%.

On to `O=C(C1CCN(c2nc3ccccc3[nH]2)CC1)N1CCN(c2cccc(Cl)c2)CC1`, for which the activity change, negative = inhibition was -100%.

With `COc1ccc(CN2CCN(c3ncnc4sc5c(c34)CCCC5)CC2)cc1F`, the activity change, negative = inhibition was -100%.

Turning to `CCC1CCc2nc3sc(C(=O)Nc4ccc(C)cc4)c(N)c3cc2C1` (stereo not given), the activity change, negative = inhibition was -100%.

The values above are taken from PubChem BioAssay AID651791 (National Center for Advancing Translational Sciences (NCATS), 2012).
